Our source for the outcome and AC50 values is PubChem BioAssay (EPA / NIEHS).

Inconclusive results are not listed. Calls of active or inactive are those of the source. Rule for the calls: active = hit-call score of the fitted dose curve at least 0.9, where 1 is the maximum; inconclusive = response in the unintended direction; inactive = score below 0.9.

The target of test [1] is human RAR-related Orphan Receptor gamma (RORg), RORC (gene 6097) (UniProt P51449). In words: ATG_RORg_TRANS: Attagene TRANS-FACTORIAL HepG2 Assay for human RAR-related Orphan Receptor gamma (RORg) (AID 2283011). The method in brief:
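Chimeric RORg-Gal4 transactivation in transfected HepG2; 24 h exposure; RT-PCR/capillary electrophoresis readout of reporter mRNA, DMSO baseline.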

The target of test [2] is human Thyroid Receptor alpha (THRa1), THRA (gene 7067) (UniProt P10827). In words: ATG_THRa1_TRANS: Attagene TRANS-FACTORIAL HepG2 Assay for human Thyroid Receptor alpha (THRa1) (AID 2283014). The essentials:
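Measured here is mRNA from a GAL4-UAS reporter in transfected HepG2 cells carrying a Gal4-fused receptor, 24 h post-dose. DMSO served as negative control and baseline.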

Test [3] has as its target human Retinoid X Receptor beta (RXRb), RXRB (gene 6257) (UniProt P28702). Kind of test: ATG_RXRb_TRANS: Attagene TRANS-FACTORIAL HepG2 Assay for human Retinoid X Receptor beta (RXRb) (AID 2283013). The essentials: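 HepG2 cells transiently transfected with multiplexed reporter units driven by GAL4-UAS and exogenous chimeric NR-Gal4 proteins; treated 24 h. Reporter mRNA measured by RT-PCR, 6-FAM labelling and capillary electrophoresis; gain-of-signal fitted versus DMSO baseline.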

The target of test [4] is Retinoic acid receptor RXR-alpha (Homo sapiens) (UniProt P19793). In words: ATG_RXRa_TRANS: Attagene TRANS-FACTORIAL HepG2 Assay for human Retinoid X Receptor alpha (RXRa) (AID 2283012). The method in brief:
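HepG2 cells transiently transfected with multiplexed GAL4-UAS reporter units and chimeric NR-GAL4 fusions, dosed 24 h. Reporter mRNA measured by RT-PCR, FAM labelling, HpaI digestion and capillary electrophoresis; gain-of-signal fitted relative to DMSO baseline.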

Chain of human Thyroid Receptor alpha (THRa1), THRA (gene 7067) (P10827 whole entry, looked up, the tested form may be a part): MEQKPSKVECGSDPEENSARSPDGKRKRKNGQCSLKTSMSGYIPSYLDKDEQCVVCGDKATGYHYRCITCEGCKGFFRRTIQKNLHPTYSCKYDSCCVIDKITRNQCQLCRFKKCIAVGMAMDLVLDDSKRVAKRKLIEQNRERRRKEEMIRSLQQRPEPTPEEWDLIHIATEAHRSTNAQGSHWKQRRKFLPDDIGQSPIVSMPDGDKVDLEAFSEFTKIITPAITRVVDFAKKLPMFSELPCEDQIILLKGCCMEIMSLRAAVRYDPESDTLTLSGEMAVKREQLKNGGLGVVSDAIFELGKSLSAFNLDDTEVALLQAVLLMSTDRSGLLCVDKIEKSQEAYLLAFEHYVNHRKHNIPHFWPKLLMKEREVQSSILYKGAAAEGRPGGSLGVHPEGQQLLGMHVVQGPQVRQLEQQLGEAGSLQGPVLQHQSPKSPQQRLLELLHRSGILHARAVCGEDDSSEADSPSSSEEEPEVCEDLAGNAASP
Chain of human RAR-related Orphan Receptor gamma (RORg), RORC (gene 6097) (P51449 whole entry, looked up, the tested form may be a part): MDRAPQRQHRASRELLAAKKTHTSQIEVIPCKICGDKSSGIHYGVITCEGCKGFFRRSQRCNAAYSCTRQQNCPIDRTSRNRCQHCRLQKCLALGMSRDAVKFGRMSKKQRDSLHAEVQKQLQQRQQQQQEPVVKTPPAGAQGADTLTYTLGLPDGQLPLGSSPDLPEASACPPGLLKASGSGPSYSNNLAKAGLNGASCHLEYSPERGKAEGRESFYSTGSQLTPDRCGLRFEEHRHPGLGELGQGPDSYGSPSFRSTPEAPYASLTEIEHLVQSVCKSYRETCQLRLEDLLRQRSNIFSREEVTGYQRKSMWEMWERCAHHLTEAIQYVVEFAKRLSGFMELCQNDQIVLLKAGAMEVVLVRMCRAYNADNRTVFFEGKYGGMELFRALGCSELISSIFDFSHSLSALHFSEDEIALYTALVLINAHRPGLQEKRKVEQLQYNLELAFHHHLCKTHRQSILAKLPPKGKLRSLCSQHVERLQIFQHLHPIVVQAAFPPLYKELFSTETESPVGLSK
Chain of human Retinoid X Receptor beta (RXRb), RXRB (gene 6257) (P28702 whole entry, looked up, the tested form may be a part): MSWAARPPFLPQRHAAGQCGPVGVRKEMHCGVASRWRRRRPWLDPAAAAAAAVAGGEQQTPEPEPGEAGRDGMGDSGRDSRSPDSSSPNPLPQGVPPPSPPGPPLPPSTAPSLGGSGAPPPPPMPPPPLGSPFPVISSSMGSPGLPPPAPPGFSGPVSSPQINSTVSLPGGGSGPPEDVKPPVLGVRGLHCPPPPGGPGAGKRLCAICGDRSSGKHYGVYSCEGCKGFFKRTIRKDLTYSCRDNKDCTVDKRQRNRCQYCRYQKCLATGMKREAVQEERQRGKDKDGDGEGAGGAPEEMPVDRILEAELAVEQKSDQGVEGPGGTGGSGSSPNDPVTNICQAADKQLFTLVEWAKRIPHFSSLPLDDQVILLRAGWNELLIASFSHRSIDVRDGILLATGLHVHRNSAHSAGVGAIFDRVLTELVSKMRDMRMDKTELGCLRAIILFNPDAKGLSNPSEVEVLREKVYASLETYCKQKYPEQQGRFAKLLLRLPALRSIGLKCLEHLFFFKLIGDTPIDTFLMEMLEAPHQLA
Chain of Retinoic acid receptor RXR-alpha (Homo sapiens) (P19793 whole entry, looked up, the tested form may be a part): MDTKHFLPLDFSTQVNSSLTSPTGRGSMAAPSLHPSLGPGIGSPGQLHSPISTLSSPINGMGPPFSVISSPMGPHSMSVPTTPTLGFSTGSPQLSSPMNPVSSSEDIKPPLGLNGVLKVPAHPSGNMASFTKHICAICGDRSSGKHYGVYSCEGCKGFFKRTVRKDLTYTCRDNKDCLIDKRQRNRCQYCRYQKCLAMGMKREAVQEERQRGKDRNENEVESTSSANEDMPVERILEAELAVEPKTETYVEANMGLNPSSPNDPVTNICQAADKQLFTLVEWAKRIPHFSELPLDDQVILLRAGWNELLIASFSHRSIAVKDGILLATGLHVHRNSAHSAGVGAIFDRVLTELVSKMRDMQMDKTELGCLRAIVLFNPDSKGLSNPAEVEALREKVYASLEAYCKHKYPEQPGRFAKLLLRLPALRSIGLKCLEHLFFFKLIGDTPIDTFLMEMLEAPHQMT

With `O=CC1CC1`, the call in test [1] and in test [2] was inactive.

Take `CC(=O)OCC(=O)[C@@]12N=C(C)O[C@@H]1C[C@H]1[C@@H]3CCC4=CC(=O)C=C[C@]4(C)[C@H]3[C@@H](O)C[C@@]12C`: the call in test [1] and in test [2] was inactive. Further, the AC50 in test [3] is 1.62 µM (active).

Regarding `COC(=O)/C=C/C(C)=C\C=C\C(C)=C\C=C\C=C(C)\C=C\C=C(C)\C=C\C(=O)O`, the call in test [4] was inactive.

As to `CCC(CC)C(=O)O`, the call in test [4] was inactive.

For `NC(=O)c1ccccc1O`, the compound was classed as inactive in test [4].

On to `C=CC(=O)NC(C)(C)CS(=O)(=O)O`, for which the outcome in test [1], in test [3] and in test [2] was inactive.

As to `CCOC(=O)N1CCC(=C2c3ccc(Cl)cc3CCc3cccnc32)CC1`, the compound was classed as inactive in test [4].

For `CCCCCCCC(C)=O`, the result in test [1], in test [3] and in test [2] was inactive.

On to `OC1CCCC1`, for which the compound was classed as inactive in test [1] and in test [2].

`CCCCCC(C)O` (centres undefined): the call in test [4] was inactive.

For the compound `C=C(C)c1cccc(C(C)(C)N=C=O)c1`, the outcome in test [1] and in test [2] was inactive.

Consider `O=S(=O)(O)c1ccccc1C=Cc1ccc(-c2ccc(C=Cc3ccccc3S(=O)(=O)O)cc2)cc1`, for which the compound was called inactive in test [1] and in test [2].

As to `COC(=O)c1sccc1S(N)(=O)=O`, the compound was classed as inactive in test [1] and in test [2].

Turning to `Cc1ccc(C2OC[C@@H]3OC(c4ccc(C)cc4)O[C@H]([C@H](O)CO)[C@@H]3O2)cc1` (some centres undefined), the compound was classed as inactive in test [1] and in test [2].

For the compound `CCC(C)(C)C1CCCCC1OC(C)=O` (centres undefined), the call in test [4] was inactive.

Regarding `O=C(/C=C/C=C/c1ccc2c(c1)OCO2)N1CCCCC1`, the compound was called inactive in test [4].

Regarding `CC(C)CCCC(C)CC=O` (centres undefined), the compound was called inactive in test [1], in test [3] and in test [2].

On to `O=C1CCCC(=O)O1`, for which the compound was classed as inactive in test [1] and in test [2].

`O=S(=O)(O)c1cc(S(=O)(=O)O)c2ccc3c(S(=O)(=O)O)cc(S(=O)(=O)O)c4ccc1c2c43`: the compound was called inactive in test [1], in test [3] and in test [2].

On to `CCOC(=O)c1ccc(N(C)C)cc1`, for which the result in test [1] and in test [3] was inactive.

Turning to `CC(CC=O)CCCC(C)(C)O` (centres undefined), the call in test [4], in test [3] and in test [2] was inactive.

For `COC(=O)c1cc(Cl)ccc1[N+](=O)[O-]`, in test [4], the compound was classed as inactive.

With `COC(=O)c1c(C)cc(O)c(C)c1O`, the compound was called inactive in test [4], in test [3] and in test [2].

Consider `CC(C)(C)c1ccc(OC(=O)c2ccccc2O)cc1`, for which the compound was called inactive in test [4]. In addition, the AC50 in test [3] was 177 µM (active).

In the case of `CCCCCCCCCCCCCCCC(=O)OCC`, the outcome in test [4] and in test [3] was inactive.

For the compound `O=c1[nH]nc(-c2ccc([N+](=O)[O-])o2)o1`, the compound was called inactive in test [4], in test [3] and in test [2].

Turning to `O=C1CC2CC1C1CCCC21` (centres undefined), the compound was called inactive in test [4] and in test [3].
